Bioassay records from PubChem.
KB-3-1 cytotox – KB-3-1 parental cell cytotoxicity; AID 1347075; KB-3-1 viability, CellTiter-Glo ATP luminescence, 72 h; Potency, µM (doses to about 46.1 µM), actives largely listed as cytotoxic; actives 1.4% (n = 400,000); further: on the % scale 0 is the no-effect control and ±100 the full control effect; nearly all actives have a fitted effect of over 60% in size
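Using CellTiter-Glo luminescence, growth of non-resistant KB-3-1 adenocarcinoma cells is assessed 72 h after pin-tool compound addition at 37 °C. Normalized responses across the concentration series yield fitted curves.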
SW480 rereplic – DNA re-replication induction in SW480 cells; Potency, µM (series often up to 46.1 µM), for inactives: at the top dose re-replication activation, most hits filed as activators; actives 1.8% (n = 340,000); AID 624297; SW480 DNA re-replication, Hoechst DNA content imaging, 48 h; further: % of control where 0% means no effect; nearly all actives have a fitted effect of over 55% in size
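Compounds, transferred as 23 nL by pin tool, were incubated with cells for 48 hr; DNA content per nucleus was then quantified by Hoechst staining and fluorescence plate imaging.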
MCF10A rerep – DNA re-replication induction in MCF 10a cells; MCF 10A DNA re-replication, Hoechst nuclear intensity, 48 h; Potency, µM (doses to about 46.1 µM), for the others: at the top dose activity, positive = re-replication, usual class: activators; actives 2.9% (n = 350,000); further: % of control where 0% means no effect; nearly all actives have a fitted effect of over 50% in size
RORg inh – ROR gamma (mouse) transcription inhibition; P51450; Drosophila S2 Gal4-RORgamma UAS-luciferase reporter, 20 h; Potency, µM (series often up to 53.6 µM), for inactives: at the top dose activity change, negative = inhibition, actives largely listed as inhibitors; actives 5.4% (n = 310,000); further: on the % scale 0 is the no-effect control and ±100 the full control effect; nearly all actives have a fitted effect of over 60% in size
Target sequence (P51450 whole entry, looked up, the tested form may be a part): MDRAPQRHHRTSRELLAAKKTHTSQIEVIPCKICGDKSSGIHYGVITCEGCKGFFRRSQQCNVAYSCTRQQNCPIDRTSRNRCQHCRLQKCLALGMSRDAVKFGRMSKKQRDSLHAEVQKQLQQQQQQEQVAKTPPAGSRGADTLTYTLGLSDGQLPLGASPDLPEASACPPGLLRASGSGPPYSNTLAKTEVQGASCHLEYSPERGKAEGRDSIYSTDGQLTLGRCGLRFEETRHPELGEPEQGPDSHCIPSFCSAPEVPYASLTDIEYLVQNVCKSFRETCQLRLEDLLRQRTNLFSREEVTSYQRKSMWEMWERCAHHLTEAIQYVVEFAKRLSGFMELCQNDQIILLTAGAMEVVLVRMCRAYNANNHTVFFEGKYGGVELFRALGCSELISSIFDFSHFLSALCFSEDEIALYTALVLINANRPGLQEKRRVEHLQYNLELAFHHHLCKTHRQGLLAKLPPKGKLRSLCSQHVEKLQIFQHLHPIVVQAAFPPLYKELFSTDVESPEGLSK
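Drosophila Schneider cells stably carrying a metallothionein-driven Gal4 DBD–ROR gamma fusion and a UAS-Photinus luciferase reporter were exposed to compound for 1 hr, then induced with copper sulfate (700 uM final) for 20 hr at ambient temperature before luminescence reading.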
KB-V1 cytotox – kills drug-selected multidrug resistant KB-V1 cells. KB-V1 MDR cells viability, CellTiter-Glo, 72 h. Potency, µM (series often up to 46.1 µM), hits mostly cytotoxic. actives 3.4% (n = 400,000). AID 1347076; further: on the % scale 0 is the no-effect control and ±100 the full control effect; nearly all actives have a fitted effect of over 60% in size
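Cytotoxicity toward P-gp-expressing KB-V1 cells was determined as loss of CellTiter-Glo luminescence after 72 h at 37 degrees C. Compounds were tested in quantitative HTS format across a concentration range, with curves fitted to normalized data.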
Gal4-VP16 FLuc – inhibits Gal4-VP16 luciferase reporter, ROR gamma counter-screen; Drosophila S2 Gal4-VP16 UAS-luciferase, luminescence, 20 h; Potency, µM (titrated, usually from 53.6 µM), inactives show top-dose activity, negative = inhibition, usual class: inhibitors; actives 3.5% (n = 310,000); AID 2546;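 further: Gal4-VP16 expression switched on by copper sulfate through the metallothionein promoter; on the % scale 0 is the no-effect control and ±100 the full control effect; nearly all actives have a fitted effect of over 50% in size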
Starred values were filed as active, the others as inactive; i = inactive; ? = inconclusive; . = no result given; [ ] = another dose, or the depositor's remark. An excerpt weighted towards active compounds, which were near 10% of everything screened. The call rests on the fitted dose curve; in most records, active means well fitted curve in the direction sought with a large enough effect; inconclusive means small, poorly fitted or top-dose-only effect, or another doubt; inactive means no such curve, though single readings can be large; an effect the other way counts as inactive or inconclusive. Potency means the concentration at half of the fitted maximal effect.

SMILES	KB-3-1 cytotox	SW480 rereplic	MCF10A rerep	RORg inh	KB-V1 cytotox	Gal4-VP16 FLuc
CS(=O)(=O)N(CC(=O)Nc1ccc2c(c1)OCO2)c1ccccc1	i	3.6%	20.6µM*	22.9%	i	-4.5%
O=C(O)CCCN1C(=O)/C(=C\C(Cl)=C\c2ccccc2)SC1=S	?	3.26µM*	?	1.26µM*	?	1.58µM*
Fc1ccc(CNC(=S)NCc2ccc(F)cc2)cc1	i	16.4%	?	11.2µM*	i	?
Cc1ccc(NC(=S)N2CCCC(c3nc4ccc(C)cc4[nH]3)C2)c(C)c1 (centres undefined)	i	-6.0%	-9.8%	1.3%	i	?
CC(=O)CSc1nc(-c2ccccc2)c(-c2ccccc2)o1	i	?	8.5%	6.7%	i	-8.9%
CC(Nc1ccc(Cl)cc1)c1cc(Cl)ccc1O (centres undefined)	i	1.5%	16.0%	?	i	12.6µM*
CCOC(=O)C1CCN(C(c2ccc(OCC)cc2)c2c(O)cc(C)n(CCOC)c2=O)CC1 (centres undefined)	i	.	.	.	i	.
Cn1cc(/C=N\NC(=O)c2cccs2)c2ccccc21	i	24.8%	?	8.91µM*	i	?
CCN1CCc2c(sc(NC(=O)c3cc4ccccc4cc3OC)c2C(N)=O)C1	?	11.6µM*	18.4µM*	4.47µM*	i	5.62µM*
COc1ccc(NC(=O)c2cc3c([nH]c4ccccc43)c(C)n2)cc1	i	-5.9%	27.0%	-0.7%	i	-3.0%
O=C(Nc1nccs1)c1ccc(COc2ccc(Cl)cc2)o1	i	-3.5%	18.3%	12.6µM*	?	-28.8%
COC(=O)c1c(NC(NC(=O)c2ccccc2)(C(F)(F)F)C(F)(F)F)sc2c1CCN(C)C2	i	0.517µM*	?	-13.9%	i	3.1%
O=C1/C(=C/c2cccc([N+](=O)[O-])c2)CCc2ccccc21	?	?	?	?	16.4µM*	?
C=CC1=C(C)C2=NC1=CC1=NC(=CC3=NC(=CC4=NC(=C2)C(C)=C4CCC(=O)O)C(CCC(=O)O)=C3C)C(C=C)=C1C.[Zn]	.	.	.	11.6%	.	-17.2%
CC(C)N(C(=S)NCc1ccccc1)c1ccccc1	i	-3.8%	?	7.94µM*	?	?
C/C(=N\NC(=O)c1ccc(O)cc1O)c1cccnc1	i	-2.3%	7.2%	5.62µM*	i	?
CO[C@@H]1COC(=O)C/C=C\[C@@H](C)[C@H](OC)COC(=O)[C@H](COCc2ccccc2)NC(=O)C/C=C\[C@H]1C	.	.	.	13.1%[10 µM]	.	-2.6%[10 µM]
Cc1cccc(C(=O)NNC(=O)/C=C/C(=O)O)c1	i	-5.6%	3.9%	14.1µM*	i	-9.6%
CCCCC(=O)Nc1nnc(SCC(=O)NC2CCCC2)s1	i	-1.2%	8.9%	9.5%	i	-3.2%
CN1c2ccsc2C(O)=C(C(=S)Nc2ccccc2)S1(=O)=O	i	-2.2%	-3.7%	10µM*	i	?
CN1c2ccccc2C(O)=C(C(=S)Nc2ccc(F)c(Cl)c2)S1(=O)=O	16.4µM*	2.5%	?	?	16.4µM*	?
CCOc1ccc(-c2c(C)nn3c(-c4ccccc4)c(C(=O)NCCOC)cnc23)cc1OCC	i	.	.	.	i	.
O=C(NCC1CCCO1)c1cc([N+](=O)[O-])ccc1N1CCC(Cc2ccccc2)CC1 (centres undefined)	4.61µM*	-23.7%	13.1%	.	?	.
CC(C)NC(=O)C1CCN(C(=O)N2CCOc3ccc(Cl)cc32)CC1	i	.	.	.	i	.
COC(=O)Cn1c(CN2CCc3ccccc3C2)nc2c1c(=O)n(C)c(=O)n2C	i	-9.3%	0.1%	5.8%	i	5.62µM*
